# ATXN viability: Viability Counterscreen for Primary qHTS for Inhibitors of ATXN expression. S2 cells (HEK-293 line with an ATXN2-luciferase reporter) viability, CellTiter-Fluor protease fluorescence, 24 h. AID 651635, 2014. hit rate 0.49% among 400,000. Potency, µM (titrated, usually from 56.7 µM), usual class: cytotoxic; note: nearly all actives have a fitted effect of over 40% in size
# IL-1B inflam inh: qHTS for Inhibitors of Inflammasome Signaling: IL-1-beta AlphaLISA Primary Screen; THP-1 LPS/ATP IL-1B secretion, AlphaLISA, 16 h; hits give low values; activity change, % at 57.5 µM; hit rate 4.7% among 360,000; AID 743279, 2014; in the data active = activity change below about -50%; inconclusive = mostly about -30% to -49%
#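 Secreted IL-1B measured by AlphaLISA bead assay after 16 h compound exposure of THP-1 cells; compounds (final up to 57.5 uM) added 1 h before LPS (250 ng/mL) and ATP (1.25 mM) stimulation; lower signal means less secretion.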
# TGFb inhibitor: qHTS for Inhibitors of TGF-b; HepG2 CAGA-GFP TGF-b/SMAD3 reporter, GFP fluorescence, 18 h; TGF-beta stimulated, 500 pg/mL final; Potency, µM (highest dose often 46.1 µM), actives largely listed as inhibitors; hit rate 1.2% among 410,000; note: nearly all actives have a fitted effect of over 65% in size
#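 Read-out: total well GFP (ex488/em500-530) summed from mean per-cell fluorescence. Cells: HEPG2 CAGA-GFP, 1% FBS DMEM, 18 h at 37 degrees C with 500 pg/mL final TGF-beta. Unstimulated wells served as the full-inhibition control; stimulated DMSO wells = 0%.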
# ATXN2 expr inh: Primary qHTS for Inhibitors of ATXN expression | HEK-293 ATXN2-luciferase reporter, luminescence, 24 h | Potency, µM (highest dose often 57 µM), most hits filed as inhibitors | hit rate 0.72% among 360,000 | AID 1745845, 2022; note: nearly all actives have a fitted effect of over 55% in size
#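 qHTS (up to 57 uM final) was run with 24 h compound exposure of reporter cells at 37 °C. Each well was multiplexed: SteadyGlo luminescence measured ATXN2-luciferase expression after a fluorogenic Gly-Phe-AFC viability readout (25 uM final).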
# HepG2 tox: qHTS for Inhibitors of TGF-b: Cytotox Counterscreen; HepG2 CAGA-GFP viability, ATP luminescence, 18 h; Potency, µM (titrated, usually from 46.1 µM), actives largely listed as cytotoxic; hit rate 0.76% among 410,000; AID 588856, 2011
#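 CellTiter-Glo luminescence gave cytotoxicity after 18 hours at 37 degrees C. The cells were HepG2 CAGA-GFP in 1% FBS DMEM, stimulated with 500 pg/mL TGF-beta after compound addition. %Activity was normalised to no-cell wells (complete cell-killing) and DMSO (no toxicity), and curves were fitted and classified.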
# Hits are given with their value; i = inactive; ? = inconclusive; nt = no result shown; ! = not active in a repeat; [ ] = another dose, or the depositor's remark. Sampled rows, rich in hits. Any-hit rate of the full collection: about 5.7%. Unless noted, calls come from the whole dose curve; as a rule, active = well fitted curve in the direction sought with a large enough effect; inconclusive = small, poorly fitted or top-dose-only effect, or another doubt; inactive = no such curve, though single readings can be large; an effect the other way counts as inactive or inconclusive.
SMILES,ATXN viability,IL-1B inflam inh,TGFb inhibitor,ATXN2 expr inh,HepG2 tox
CC(O)(COc1ccccc1)c1ccc2c(c1)CN(Cc1cccc3ncccc13)CCO2 (stereo unspecified),i,nt,nt,nt,nt
COc1cc(=O)n2c(c1C(=O)NCc1nonc1C)CCN(C(=O)c1cccc(C)c1C)CC2,i,nt,nt,nt,nt
Nc1ccc2nn(-c3ccccc3)nc2c1,nt,i,i,i,i
CC(C)CNc1ncnc2c1sc1nc(N3CCOCC3)c3c(c12)CC(C)(C)OC3,i,i,i,i,i
CCOc1ccc(/C=C/c2nc(C#N)c(N3CCCCC3)o2)cc1,nt,nt,i,nt,i
COc1cc(NC(=O)c2cccc(Cl)c2)c(OC)cc1NC(=O)CN1CCCCC1,i,-79,i,i,i
COc1cccc(C(=O)Nc2ccc3[nH]ncc3c2)c1,i,-57.3,i,i,i
O=C(NCCc1ccc(F)cc1)c1ccc([N+](=O)[O-])cc1,i,i,i,i,i
CC(C)(C)n1ncc2c(=O)n(Cc3cc(F)c(F)cc3Cl)cnc21,nt,nt,i,nt,i
COc1ccccc1NC(=O)CSC1=Nc2ccccc2C2=NC(CCC(=O)NCc3ccco3)C(=O)N12 (stereo unspecified),nt,nt,i,nt,i
O=C(Nc1cccc(C(=O)Nc2cccc(Br)c2)c1)c1ccccc1,?,i,i,i,i
CCCCN(CCC#N)c1ccc(/C=C/c2ccnc3ccccc23)cc1,nt,nt,?,nt,i
CC(CCc1ccccc1)NC(=O)CSc1n[nH]c(-c2ccccc2)n1 (stereo unspecified),nt,nt,i,nt,i
CN1CCC(=O)N(C(CSc2ccc(Br)cc2)c2ccccc2)CC1 (stereo unspecified),nt,nt,i,nt,i
CC(=O)CSc1ccc(-c2nc3cc(C)c(C)cc3[nH]2)cn1,?,-82,?,?,i
CCOc1ccc(NC(=O)CN2C(C(=O)OC)=C(c3ccccc3)c3cc(Cl)ccc3S2(=O)=O)cc1,i,nt,i,i,i
COc1cc(OC)c(OC)cc1/C=C1\CC(C)C/C(=C\c2cc(OC)c(OC)cc2OC)C1=O (stereo unspecified),?,-84,?,13µM,11µM
COC(=O)C1=C(C)NC(C)=C(C(=O)OC)C1c1ccc(-c2cccc(Cl)c2Cl)o1,i,?,?,i,i
CCCCN(CC)CCCNC(=O)c1cn(CC)c2ccc(S(=O)(=O)N3CCc4ccccc4C3)cc2c1=O,i,nt,?,i,i
COC(=O)c1sccc1S(=O)(=O)N(CC(=O)NCc1ccccc1)c1ccc(C)c(C)c1,i,nt,i,i,i
O=S(=O)(Nc1ccc(Cl)cc1)c1ccc(N2CCOCC2)c(NC(=S)NCCN2CCOCC2)c1,i,-105.9,i,i,i
O=C(NC1CCCC1)C(c1ccc(F)cc1)N(Cc1ccccc1Cl)C(=O)CCl (stereo unspecified),i,-91,i,i,i
O=S(=O)(N1CCCCC1)N1CCN(CC(O)COc2ccc3cc(Br)ccc3c2)CC1 (stereo unspecified),i,-52.4,i,?,i
COc1ccc(C(=O)NC(c2ccccc2Cl)c2cc(Cl)c3cccnc3c2O)cc1 (stereo unspecified),nt,nt,10µM,nt,11µM
Cn1c(=O)c2cc(NC(=S)NC3CCCCC3)ccc2n1Cc1ccc(Cl)cc1,i,-57,i,i,i
SMILES,ATXN viability,IL-1B inflam inh,TGFb inhibitor,ATXN2 expr inh,HepG2 tox
Cc1c(NC(=O)c2ccc(Cl)c([N+](=O)[O-])c2)cccc1-n1cnnn1,?,-99.0,i,i,i
Cc1ccc(C(=O)CSC2=C(C#N)C(c3ccco3)C3=C(CCCC3=O)N2)cc1 (stereo unspecified),i,i,i,i,i
CC(=O)Nc1nc2ccccc2n1Cc1ccccc1Cl,?,-56.1,?,i,i
Cc1cc(Cl)c(S(=O)(=O)N2CCN(c3ccc(F)cc3)CC2)cc1OCC(N)=O,i,i,?,i,i
Cc1n[nH]c(C)c1CCc1nc2c3ccccc3nc(SCC(=O)Nc3ccc(F)cc3)n2n1,?,nt,?,?,13µM
O=S(=O)(c1cccc(-c2csc(N/N=C/c3ccco3)n2)c1)N1CCOCC1,?,-72,?,?,i
Clc1ccc(CSc2nccn2Cc2ccccc2)cc1,i,-73,?,i,i
CCCCc1oc2ccccc2c1C(=O)c1cc(I)c(OCCN(CC)CC)c(I)c1,nt,i,i,28.2µM!,i
CCOC(=O)C1=C(C)N(C[C@@H]2CC[C@@H](Cc3ccc(-c4ccccc4)cc3)O2)C(=O)NC1c1ccc(-c2ccccc2)cc1 (stereo partly specified),i,i,i,i,i
CCOC(=O)C(=Cc1ccc(OCc2ccc([N+](=O)[O-])cc2)c(OC)c1)C(=O)OCC,22µM,-101,?,?,i
O=C(O)c1ccccc1NS(=O)(=O)c1cccc(-n2sc3ccccc3c2=O)c1,i,-93,i,i,i
O=S(=O)(NCc1ccccc1)c1ccc(Br)c2nsnc12,i,-72,i,i,i
S=c1[nH]nc(C2CCCCC2)n1/N=C/c1ccncc1,i,i,i,i[11.3 µM],i
CC(=O)c1cc2c(=O)c3cc(C)ccc3oc2nc1C,i,i,i,i,i
Clc1ccc(C(c2nnnn2C2CCCC2)N2CCN(Cc3ccncc3)CC2)cc1 (stereo unspecified),i,i,i,i,i
CCN1CCN(c2nn3c(=O)c4ccccc4nc3c3ccccc23)CC1,i,-58,i,i,i
Cc1cccc(C)c1OCC(O)CN(Cc1ccccc1O)C1CCCCC1 (stereo unspecified),i,-66,?,i,i
CCCCCSc1nc2sc3c(c2c(=O)n1-c1ccccc1)CCN(C(C)=O)C3,i,nt,?,i,i
O=C(Nc1ccccc1)N1CCc2ccccc2C1,i,i,i,i,i
COc1ccc(-c2csc(N(CCCN(C)C)C(=O)c3ccccc3C)n2)cc1,i,-76,?,?,10µM
CC1(C)C2CC=C(/C=N/NC(=O)c3ccc(O)cc3)C1C2 (stereo unspecified),i,-54,i,i,i
Cc1ccc2c(c1)c1c(n2CC(O)CNC2CCCC2)CCCC1 (stereo unspecified),25µM,-90,?,nt,i
COC(=O)c1cc(CNC(=O)c2ccncc2)cc(NC(=O)c2ccccc2Cl)c1,i,nt,nt,nt,nt
CCc1c(C)nc2cc(-c3ccc(OC)c(OC)c3)nn2c1N1CCCC1,?,?,22µM,?,i
COc1ccc(C(=O)NCc2ccc3c(c2)CCN3C(=O)c2ccc(Cl)cc2)c(OC)c1,nt,nt,?,nt,i
Oc1ccc(-c2nc(-c3ccccc3)c(-c3ccc(Br)cc3)[nH]2)cc1,?,nt,?,?,i

# Bioassay records as filed in PubChem.
